An excerpt weighted towards active compounds, which were near 7.8% of everything screened.
Lassa entry inh: inhibitors of Lassa virus binding or cell entry; AID 540256; Lassa virus pseudotype entry inhibition, cell reporter; Potency, µM (series often up to 37.9 µM), usual class: inhibitors; 1.2% of 300,000 active; calls by dose curve; tested in HEK293 cells; note: nearly all actives have a fitted effect of over 50% in size
HCV inhibitor: HCV inhibition; Potency, µM (highest dose often 41.8 µM), actives largely listed as inhibitors; Huh7.5.1 HCVcc-Cre infection, luciferase reporter, 44 h; AID 651820; 3.4% of 340,000 active; active = well fitted inhibition curve with a large enough effect; inconclusive = small, poorly fitted or top-dose-only effect, or another doubt; inactive = no such curve, though single readings can be large or run the other way
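A cell-based infection assay in which seeded cells (1,000 per well) receive test compound after 4 h, are inoculated with HCVcc-Cre at approximately 0.5 moi, and are incubated 44 h before luminescence detection.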
Vaccinia Venus: inhibitors of vaccinia virus (Venus reporter); Potency, µM (doses to about 36.5 µM), most hits filed as inhibitors; Vaccinia virus Venus reporter expression, fluorescence; 0.46% of 330,000 active; AID 720580; calls by dose curve; tested in A549 cells; note: nearly all actives have a fitted effect of over 30% in size
Vaccinia mCherry: vaccinia inhibition (mCherry reporter); Vaccinia virus mCherry reporter infection, fluorescence; Potency, µM (titrated, usually from 36.5 µM), actives largely listed as inhibitors; 0.63% of 310,000 active; calls by dose curve; tested in A549 cells; note: nearly all actives have a fitted effect of over 35% in size
HCMV inh: human cytomegalovirus inhibition; HFF cells, HCMV-luciferase reporter, 72 h; hits give low values; activity change, negative = inhibition, % at 57.5 µM; 4.5% of 410,000 active; AID 1259415; in the data active = activity change below about -60%; inconclusive = no clear call, values can overlap the other calls; inactive = above about -39%
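Two compound doses tested in HFFs infected with HCMV-luciferase, MOI 1 PFU/cell, 72 h at 37C. Lysate luminescence read with OneGlo; data normalized against buffer-only and 10uM Salinomycin inhibitor controls.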
MARV entry inh: blocks Marburg virus binding to or entry into cells; 1.8% of 300,000 active; Potency, µM (top dose mostly 37.8 µM), actives largely listed as inhibitors; Marburg virus pseudotyped entry inhibition, cell reporter; calls by dose curve; tested in HEK293 cells
A number is an active result; 0 = inactive; ? = inconclusive; - = no result given; [ ] = another dose, or the depositor's remark.

SMILES	Lassa entry inh	HCV inhibitor	Vaccinia Venus	Vaccinia mCherry	HCMV inh	MARV entry inh
CCN(CC(=O)N1CCC(C)CC1)S(=O)(=O)c1ccc(C)cc1	0	0	0	0	0	0
COc1ccc(/C=N/NC(=O)c2ccc(NC(=O)c3ccccc3Br)cc2)cc1	18.4µM	?	0	0	-91.3	0
Nc1c2c(nc3sc4c(c13)CCCCC4)CCCC2	?	22.4µM	10µM	?	-71.0	?
COc1ccc(CCNC(=O)c2cc3c(=O)n4cccc(C)c4nc3n2C)cc1	0	-	0	0	0	-
Cc1ccc(-c2ccc(/C=C3\C(=O)ON=C3c3ccccc3)o2)c([N+](=O)[O-])c1	0	?	-	-	-94	?
Cc1nnc(SCC(=O)Nc2nccs2)o1	0	0	0	0	-61	0
Cc1sc(NC(=O)c2ccco2)c(C(c2cccnc2)N2CCN(c3ccc(F)cc3)CC2)c1C (centres undefined)	-	11.2µM	0	0	-100.0	-
COc1cccc(C(C)(O)c2nc(-c3cnc4ccccc4c3)cs2)c1 (centres undefined)	-	-	0	0	-62	-
COCCCn1cc(C(=O)c2cc(Br)ccc2O)cc(C#N)c1=O	?	0	0	?	0	1.58µM
Cc1c(C(=O)N2CCN(c3ccc(F)cc3)CC2)sc2nc(-c3ccccc3)cn12	0	0	-	-	0	0
CCCCCCn1c(SCC#N)nc2ccccc2c1=O	-	-	0	0	-	-
CC(C)c1nnc(NC(=O)c2nc(S(=O)(=O)Cc3ccccc3F)ncc2Cl)s1	-	?	-	-	-111	-
COc1ccccc1N=Nc1ccc(N)c(C)c1	?	?	0	?	0	0
Cc1cc(C(=O)CSc2nc3ccccc3[nH]2)c(C)n1Cc1ccco1	4µM	?	0	0	-85	?
Cc1ccc2c(c1)cc(CN(C)Cc1nc(C)cs1)c(=O)n2C	-	-	0	0	-	-
COc1cc(NC(=O)CN2CCCN(Cc3cccc(F)c3)S2(=O)=O)cc(OC)c1	0	-	0	0	0	-
COc1ccc(S(=O)(=O)N2CCN(C(=O)c3cc4c(s3)CCC4)CC2)cc1	?	0	0	0	-78.0	0
Cc1ccc(C(=O)N2CCC(C(=O)c3ccc(F)cc3)CC2)cc1	-	?	-	-	0	-
CCOc1ccc(NC(=O)NC(C)c2c(-n3cccc3)sc(C)c2C)cc1 (centres undefined)	-	-	0	0	?	?
COc1cc(=O)n2c(c1C(=O)N(C)Cc1cscn1)CCN(Cc1c(C)[nH]c3ccccc13)CC2	-	-	0	0	-	-
O=C(NCc1nc(-c2ccc(C(F)(F)F)cc2)no1)Nc1ccc(OC(F)(F)F)cc1	?	?	?	?	-97	?
O=C(CN1CCN(Cc2ccc3c(c2)OCO3)CC1)Nc1cc(S(=O)(=O)N2CCCC2)ccc1Cl	0	6.3µM	0	0	?	?
Cc1ccc(O)c(CNc2cnc3ccccc3c2)c1	?	?	0	13µM	0	?
Cc1cccc(Cn2nc(C)n3c(cc4cc(C)ccc43)c2=O)c1	0	-	0	0	0	0
CCOc1cc(CNCCSc2nnnn2C)cc(Br)c1OCc1ccc(F)cc1	?	?	0	0	0	?
SMILES	Lassa entry inh	HCV inhibitor	Vaccinia Venus	Vaccinia mCherry	HCMV inh	MARV entry inh
CC(C)CCCCCCCCCCCCC(=O)NCC(=O)NC1C(C)OC(Nc2ncnc3nc[nH]c23)C(O)C1O (centres undefined)	0.079µM	1µM	2µM	?	-96	?
COc1ccc(CCNS(=O)(=O)c2ccc(N3CCCC3=O)cc2)cc1	?	?	0	0	0	?
C#CC1(O)C(OC)=CC2C(=O)C1C(c1ccccc1)C2C (centres undefined)	?	-	-	-	-	0
Cc1ccc(N2CC(NC(=O)c3ccccc3C(F)(F)F)CC2=O)cc1C (centres undefined)	0	-	0[7.34 µM]	0[7.34 µM]	0	-
COC(=O)[C@@]12C[C@@H](CC(=O)N3CCCC3)C(=O)N(Cc3ccc4c(c3)OCO4)C1=CCC(C)(C)C2	-	-	0	0	0	-
COc1ccc(Br)cc1/C=C/C(=O)Nc1ccc2ccccc2c1	0	10µM	0	0	0	?
Cc1ccc(N(C)S(=O)(=O)c2ccc3[nH]c(=O)ccc3c2)cc1	0	-	0	0	0	-
Cc1ccc(C)c(NC(=S)NC(NC(=O)N(C)C)C(Cl)(Cl)Cl)c1 (centres undefined)	0	0	0	0	0	0
Cc1ccc(Nc2nc(N)nc(CCl)n2)cc1	?	0	0	0	-108	?
CN1CCN(CC(O)COC(c2ccc(Cl)cc2)c2ccc(Cl)cc2)CC1 (centres undefined)	-	5µM	-	-	-80	-
Cc1ccc(NC(=O)c2ccc(C)cc2)cc1	-	0	0	0	0	-
Cn1c(=O)c2c(nc(Oc3ccccc3N)n2C)n(C)c1=O	-	0	-	-	0	-
Cc1ccc(S(=O)(=O)N2C[C@@H]3CCCC[C@@H]3[C@@H](C)[C@H]2c2cn(Cc3ccccc3)c3ccccc23)cc1	-	?	?	0	-97.2	-
COc1cccc(NC(=O)Nc2nc(-c3ccc(OC)c(OC)c3)cs2)c1	?	2.8µM	14µM	?	-99	?
COc1ccccc1OCC(=O)N/N=C/c1cccc2cccnc12	0	0	0	?	0	0
Cc1nc2nc(NC(=O)c3ccccc3F)[nH]n2c(=O)c1Cl	?	-	0	0	0	0
COc1ccc(NC(=O)c2cccc([N+](=O)[O-])c2)cc1	?	?	0	0	0	0
O=C(C[n+]1csc2ccccc21)c1ccccc1	-	-	0	0	-	-
O=C(CN1C(=O)CC(c2ccco2)Sc2ccccc21)Nc1ccc2c(c1)OCCO2 (centres undefined)	0	11µM	0	0	0	0
CC1CC(C)CN(c2nc(NCc3ccco3)nc(N)c2[N+](=O)[O-])C1 (centres undefined)	?	?	0	0	-66.7	0
CCCCCn1c(=N)n(CC(O)COc2ccccc2OC)c2ccccc21 (centres undefined)	?	11µM	?	?	0	?
CCOC(=O)c1c(C)[nH]c(C)c1S(=O)(=O)N1CCCC(C(=O)Nc2ccc(F)cc2F)C1 (centres undefined)	0	-	0	0	0	-
CCCCCn1c(=N)c(S(=O)(=O)c2ccccc2)cc2c(=O)n3ccccc3nc21	0	-	0	0	0	0
CCCCN(C(=O)CCC(=O)O)[C@H]1CC(=O)N(c2ccc(OCCC)cc2)C1=O	-	-	-	-	-	0
Cc1cccc(N2CCN(C(=O)c3ccc4c(c3)N(Cc3ccccc3F)C(=O)c3ccccc3S4=O)CC2C)c1 (centres undefined)	?	-	0	0	-64	13µM
COC(=O)[C@@]1(C)[C@H]2C(=O)N(C)C(=O)[C@H]2[C@H]2CN=C(SCc3ccc(C#N)cc3)N21	-	0.562µM	0	0	0	-
